# Screens from PubChem.
# HT1080 IDH1KD tx = kills HT-1080 cells with IDH1 knockdown. HT-1080 IDH1 knockdown viability, ATP luminescence, 48 h. Potency, µM (series often up to 46.1 µM), inactives show at the highest dose activity, negative = toxicity, hits mostly cytotoxic. 360,000 compounds, 2% hits;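 note: potency is the fitted concentration of half-maximal effect; 0% = DMSO wells and -100% = cell-free medium wells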
#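 After a 2 h attachment period, IDH1KD HT-1080 cells took pin-transferred compound for 48 h at 37 °C; ATP-based luminescence after 10 min room-temperature reagent incubation reported viability.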
# IL1B secr inh = inhibitors of inflammasome signaling (IL-1 beta secretion); THP-1 LPS/ATP IL-1B secretion, AlphaLISA, 16 h; stronger effect = lower value; activity change, % at 57.5 µM; 360,000 compounds, 4.7% hits; in the data active = activity change below about -50%; inconclusive = mostly about -30% to -49%
#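 THP-1 cells pretreated 1 hr with compounds (up to 57.5 uM final), then stimulated with LPS (250 ng/mL final) plus ATP (1.25 mM final); secreted IL-1B measured by AlphaLISA after 16 hr, decreased signal indicating inhibition.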
# DT40 TDP1 no CPT = qHTS for Inhibitors of human tyrosyl-DNA phosphodiesterase 1 (TDP1): qHTS in cells in absence of CPT | Potency, µM (doses to about 46.2 µM), for the others: top-dose activity change, negative = growth inhibition, hits mostly inhibitors | DT40 Tdp1-/- hTDP1 cells, no CPT, ATP luminescence, 48 h | 420,000 compounds, 15% hits; note: potency is the fitted concentration of half-maximal effect; nearly all actives have a fitted effect of over 55% in size
#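 Cells were dispensed at 400 per well, compounds added by pin tool, plates incubated ≥48 hr at 37 °C, then CellTiter-Glo added for 30 min at room temperature before luminescence reading. Line: DT40 Tdp1-/- complemented with hTDP1; camptothecin omitted.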
# DT40 TDP1 CPT = growth inhibition of DT40 Tdp1-/-;hTDP1 cells with camptothecin (screen for TDP1 inhibitors); chicken DT40 Tdp1-/-;hTDP1 cells + 20 nM CPT, ATP luminescence, 48 h; Potency, µM (doses to about 46.2 µM), without a hit: top-dose activity change, negative = growth inhibition, usual class: inhibitors; 420,000 compounds, 12% hits; note: potency is the fitted concentration of half-maximal effect; nearly all actives have a fitted effect of over 55% in size
#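 Chicken DT40 Tdp1-/- cells complemented with human TDP1, 400 cells/well, exposed to compounds plus 20 nM camptothecin for at least 48 h at 37 C; viability read as ATP content by CellTiter-Glo luminescence.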
# HT1080-NT tox = kills 2HG-producing HT-1080-NT fibrosarcoma cells; Potency, µM (titrated, usually from 46.1 µM), for the others: top-dose activity, negative = less viability, most hits filed as cytotoxic; HT-1080-NT fibrosarcoma viability, CellTiter-Glo ATP luminescence, 48 h; 360,000 compounds, 1.6% hits;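 note: NT is the 2HG producing partner of a matched IDH1 knockdown line; potency is the fitted concentration of half-maximal effect; 0% = DMSO-treated cells and -100% = media-only wells without cells; nearly all actives have a fitted effect of over 55% in size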
#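 Compounds were tested in concentration-response format on HT-1080-NT cells for 48 hours at 37 degrees C. Cell viability came from CellTiter-Glo luminescence; curves were classified by r2, response magnitude and activity.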
# The depositor's hits bear a star; u = inconclusive; x = no result given; [ ] = dose if it differs, or a comment. An excerpt weighted towards active compounds, which were near 19% of everything screened. Unless noted, calls come from the whole dose curve; as a rule, active = well fitted curve in the direction sought with a large enough effect; inconclusive = small, poorly fitted or top-dose-only effect, or another doubt; inactive = no such curve, though single readings can be large; an effect the other way counts as inactive or inconclusive. Unless noted, % is set by controls: 0 for no effect and ±100 for the full control effect.
SMILES,HT1080 IDH1KD tx,IL1B secr inh,DT40 TDP1 no CPT,DT40 TDP1 CPT,HT1080-NT tox
CCCCc1ccc(S(=O)(=O)NCCCN2CCCC2=O)cc1,5%,14,13µM*,u,-19%
Cc1[nH]c(N=Nc2ccccc2)nc1N=Nc1ccccc1,u,98,5.8µM*,5.8µM*,-17%
CCCCCc1cc(=O)oc2c(C(CCN3CCCC(C)C3)c3ccc4c(c3)OCO4)c(OC)cc(OC)c12 (stereo unspecified),-2%,-54*,u,u,-5%
COc1cc(-c2nc3ccccn3c2NCc2ccccc2)ccc1SC1CCCCC1,u,-29,u,26µM*,u
CCCc1cc(=O)c2c(O)ccc(OC)c2o1,-6%,-8,-17%,0%,-8%
COc1ccc(CCNC(=O)c2ccc3c(c2)c(C)c(C)n3Cc2ccccc2)c(OC)c1OC,x,x,u,23µM*,x
O=C(CCCNC(=O)c1ccc(Cl)cc1)Nc1ccc(Br)cc1,-4%,-19,-15%,-17%,-9%
O=C(NCCCn1ccnc1)c1sc2cccc(F)c2c1Cl,-4%,-12,u,-23%,5%[9.24 µM]
O=C(Nc1nc2c(s1)CCCC2)c1cccs1,u,-8,21µM*,u,u
Cc1ccc(Nc2nc(N)nc(CN3CCc4ccccc4C3)n2)cc1,-7%,u,u,18µM*,-17%
O=C1CCN(CCc2ccccc2)CCN1[C@H](CSc1ccc(Br)cc1)c1ccccc1,-2%,17,18µM*,u,-20%
O=C(Nc1cccnc1)C(Cc1ccccc1)n1cccc1 (stereo unspecified),-13%,0,-15%,u,-8%
Cc1cc(C)c2nc(Cl)c(CN(Cc3ccco3)C(=O)Nc3ccccc3C)cc2c1,5.6µM*,65,4.6µM*,5.2µM*,5µM*
COc1cc(NCCCCC(C)N)c2nccc(C)c2c1 (stereo unspecified),u,-12,3.7µM*,5.8µM*,u
Cc1ccc(CNC(=O)CN2C(=O)CCc3cc(S(=O)(=O)N4CCCCC4)ccc32)cc1,x,x,u,-21%,x
O=C(c1ccc(-c2ccccc2)c(F)c1)C1CCCN(CCCn2cccn2)C1 (stereo unspecified),-11%,u,u,16µM*,-7%
O=C(Nc1ccc(-c2ccco2)cc1)C1CCCN(Cc2ccco2)C1 (stereo unspecified),1%,-13,u,u,-13%
CCN(C(=O)CSc1nnc(-c2ccccc2Cl)n1N)c1c(N)n(Cc2ccccc2)c(=O)[nH]c1=O,13%,-26,-12%,17%,2%
O=C(Nc1ccc(Br)cc1)c1cc([N+](=O)[O-])cc([N+](=O)[O-])c1,0%,-101*,u,4.6µM*,-10%
C=C(C)Cn1c(SCC(=O)c2ccc(OC)cc2)nc2sc3c(c2c1=O)CCCC3,x,x,12µM*,10µM*,x
CCCCN1C(N)=NC[C@@H]1c1ccccc1,-6%,-12,13µM*,16µM*,-2%
C[C@H](CO)N1C[C@H](C)[C@@H](CN(C)C(=O)Nc2ccccc2)Oc2ccc(NC(=O)Nc3ccc(C(F)(F)F)cc3)cc2C1=O,u,-10,u,u,-27%
O=C1c2ccccc2C(=O)N1OS(=O)(=O)c1ccc(F)cc1,-6%,-5,2.1µM*,2.6µM*,-4%
Cc1cc(N2CCC(N(C)C3CCCC3)CC2)nc2cc(O)ccc12,-12%,-22,18µM*,u,-24%
O=C(N[C@@H]1CC[C@@H](CCNS(=O)(=O)c2ccc(Cl)cc2)O[C@@H]1CO)c1cccnc1,13%,4,-24%,-1%,12%
CCN(Cc1ccccc1)S(=O)(=O)CCNC(=O)c1ccccc1,4%,-10,-13%,-1%,5%
